Whole data set: some 25,000 sequences, median “ln(normalized median fluorescence intensity)” near 6.7, cut for the highest 2% near 10. Many of the other results were omitted from the sample, so the highest values are more common in it than they were.
system: PfHDP1 homeodomain (GST-tagged); assay: gcPBM binding intensity (ln(normalized median fluorescence intensity)); higher = stronger DNA binding
In short: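 For binding intensity, the highest Masliner-normalised natural-log median intensity across replicate spots of either probe orientation was taken. Protein bound to the array was stained with Alexa488 anti-GST antibody and scanned at 488 nm. The protein, GST-tagged P. falciparum DNA-binding domains from E. coli at about 25 μg on average, had been applied for 1 h to an Agilent 4 × 180k array of primer-extended double-stranded 36-bp intergenic genomic probes and negative controls.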

Sequence | gcPBM binding intensity (ln)
CATTAATAAAAAAAAAGTACAAAAAATATATATATT [XGTACX_site2091] | 6.88
ATATTACACATATATGCACACATTGTAGTTATTTAT [CACACA_site8843] | 8.92
TATATATATATTTTTGCACACATTTTTTAAGGTACA [CACACA_site2145] | 10.3
ATAAATTTATATACTTGTACATATATATATTACATA [XGTACX_site6697] | 6.7
ATTTTTTTTTTTTTTTTTTTTGCACCATAAAATAAT [CACACA_negctrl_site1324] | 10.1
AATGCACAGCTCTTAGGCAAAAGTGGGTATTTACAC [GTGCAC_negctrl_site579] | 8.63
ATATTTAATGTTAATTGTACATATTATATATATATA [XGTACX_site6095] | 8.49
ATTATTACATATAATGCATGTGCATATATTTTTATA [TGCATGCA_site701] | 11
CACTGTAAATAGAAAGTGCAAAAATTGTAAATAAAA [GTGCAC_site9980] | 9
TTTTTATTACATAATTAAAAAAAATAATAAAATAAA [XGTACX_negctrl_site249] | 6.03
AACTATATCATTTATTTTATTTTTTAAATACATTTA [CACACA_negctrl_site183] | 6.19
TTTATATTATTATATCTTATTAATTATTTATCATTT [TGCATGCA_negctrl_site73] | 6.23
ATAAATCCCAAAACCTTGCAAGACAACGTTTGATCA [CACACA_negctrl_site1327] | 6.57
TGAATAATATACATACGTACATACATATATATAATA [XGTACX_site1302] | 6.17
TAAAAAATTAATAAAGTGCATAAATATTACAATATT | 7.68
TGCAAAAAATTCCACACACACACACGCATATAAATA [CACACA_site6696] | 6.72
ATATGTACGCAAGGTGCACACTGGTGCATTAAAAAA [CACACA_site1801] | 11.5
TGTATATATAAACATGCACACGTGGTTGTATATATA [CACACA_site9078] | 8.31
TTTTATTTCTTTGCACCATTTTAAATACAAACAAAT [CACACA_negctrl_site1553] | 11
TATATATAAATATATGTGCACTTTTTATATTTATAT | 9.06
TTAATTTTATTTTTTTGTACACATAAATATTATAAA [XGTACX_site4680] | 6.62
ATATAACGAATAATTACACACTATAAAAAAAGATCT [CACACA_site2862] | 6.63
TATATATATATATGTGCACACCAATTGTATGTAATA [CACACA_site3888] | 10.5

Sequence | gcPBM binding intensity (ln)
ATAATATTTTAATGCACACACACAAAAAAAAAAAAA [CACACA_site2891] | 9.96
TTCTTAATATTGCATGCACACTATATAATAATTGAA [CACACA_site4720] | 9.18
TATTTTTCCCTATGCACACACACCGTATATATAATA [CACACA_site4758] | 10.1
TTTATATATATTTATACACACAAACATAATACTACT [CACACA_site5161] | 6.86
ATATAATATTAGTGCACACACAAAAATGTACTAAAC [CACACA_site632] | 10.4
TCTTTTTTAATATAATATATTTTTATTAAGTAAATC [TGCATGCA_negctrl_site408] | 6.2
AACTCATAGCGGTGTGCACACAAAAAATTAAAAAAA [CACACA_site3033] | 11
TACTTATTATGAAACACACACCAAAACTACAGAATA [CACACA_site6265] | 7.04
AAGAGAAATATATATTGTACAATAATTTTATTTGGT [XGTACX_site7642] | 6.21
TATACAAACTATGATGCACACATATATATATGTATA [CACACA_site8327] | 8.97
ATATTTGTATAAATTGCACACTTTATTTTTTTTAAG [CACACA_site1558] | 9.86
ATAACTAAATGATATTGTACAAAATAATTATATATT [XGTACX_site1331] | 6.38
AAAAAAAAAAAGCACACACACATATGAGTATATATA [CACACA_site4683] | 6.91
CATATTTTGTGAAAAAGTACATATATATATATATAT [XGTACX_site6295] | 9.38
TATACATATGAAAATACACACATACATACAGATATA [CACACA_site5002] | 6.64
GATAATAATAAACAACCACACACAAAAAAACAAAAA [CACACA_site9074] | 7.01
TTTATGAAACAGTGCACACATAAAAATATATACATA [CACACA_site2992] | 10.1
TATATATATTTATGCACACAAAATATATTATATAAT [CACACA_site5955] | 10.4
AAATGTATACACATGGTGCGTAATATATTATATATA [GTGCAC_site9877] | 7.85
TATGTTCCTTTTTGTTGTACTGAAAAATTATGTTCA [XGTACX_site3981] | 6.61
GAAATTAAATGACATACACACTATATTATAGATTTT [CACACA_site7468] | 6.23
GGAATATATATACATACACACATATATATATATATA [CACACA_site1666] | 9.32
AATTTAATATAATGCACACATAAAAAAAAAAAAAAA [CACACA_site123] | 10.5

Sequence | gcPBM binding intensity (ln)
CTTGTCATTTTGCACACACACATGTATAGGTTATTA [CACACA_site7431] | 10.9
TTTAATTTGATAGACACATGCACACGTGCAATACTT [TGCATGCA_site777] | 10.9
TTTTTTTAAATTATATGTACATAATTTTAATTTTAT [XGTACX_site5086] | 6.43
AATGTATATTATTGCACACATATATAAAATTATGCT [CACACA_site1096] | 10.5
ATATATTATATAATATGTACATAATAAAATTTAAAT [XGTACX_site1900] | 6.79
AAAAAAAAATTAAACATACACACGTTACTATTTTTA [CACACA_site1687] | 6.29
AAAAGGAAGATATATACACACATACAAATATTTATA [CACACA_site7093] | 6.71
ATAATTAGTTCAATTTTTTTTTTTTTTTTTTTTTTT [CACACA_negctrl_site1371] | 6.91
TAATAATCAAACTATACACACATAAATAAATATATA [CACACA_site156] | 6.52
GGGTTTTTAAAATGTAGTACATATGTAAACATCAAA [XGTACX_site1262] | 6.7
TTTATTTATTATTAAAGTACTAAAATATATTATTAT [XGTACX_site4887] | 6.24
ACAAATAAATAAATATGTACTTAATTATATAATTGA [XGTACX_site5626] | 6.16
TACACATAATATAATGCATGTGTGATGTATGTTTAA [TGCATGCA_site697] | 6.56
ACCCATTTTAATTTAGTGCACATTTTACCTTTATAC | 10.1
TACCAAAAAAAAAAAAATAAAAATAAAAAAAAAAAT [CACACA_negctrl_site1714] | 6.27
TGTTTTTAAAAATATACACACACAGATATTATATAT [CACACA_site8162] | 6.73
TAATTATGCAGACACACACACACACCCAACTAAAAA [CACACA_site2569] | 7
TAAATTAATACCTATGCACACATTTTTTTTTTTAAA [CACACA_site1238] | 8.59
AAAAATATAAAAATAGCACACATATATACATATATA [CACACA_site7901] | 6.67
AAAAGATATATTATATGTACTAATTATATGATAAAT [XGTACX_site4192] | 6.32
TTTTTTTTTTTTTTGTGTACTAATATTATAAATTTT [XGTACX_site4405] | 6.44
TTATAGAACTATATTGCACACATAATATATATATAT [CACACA_site9042] | 10.1
GTATATATATATATATGCAAATGTATAAATCTACAT [CACACA_negctrl_site546] | 7.32

Sequence | gcPBM binding intensity (ln)
AAATTACTAATGTGCACACATACTAACGTTTAAATA [CACACA_site3572] | 11.3
TATTTTCATTTGCGCGCACACAATAATAATTTTTGG [CACACA_site3525] | 8.28
ATTTTCTTTTCCATAGTGCAATATAATTATCCATCA [GTGCAC_site9547] | 10.9
TTATATATATATAATACACACATAATAATATATTTA [CACACA_site3038] | 6.67
TAAATAGATGTTTTATGTACGTATAAATAAAAAAAA [XGTACX_site3412] | 6.29
ACAAGTATTCCTTTTGCACACCTTTCTGCACCTTAT [CACACA_site3873] | 11.1
ATATTTATAAATTGCACACAAATAATAACATTCTAT [CACACA_site2357] | 10.4
AATATATATATATGTGCACACATATATAATATGTAT [CACACA_site716] | 9.79
TCACTATAATAATTTACACACATTTTAAGAAAATGT [CACACA_site3530] | 6.61
TATAATAATAATAATAGTACGTATTATTAAAAAACT [XGTACX_site10] | 6.58
ATATACTTATATATTGCACACATCTAATATTTTGAA [CACACA_site3165] | 10.5
ATGTCAAATTTTTGTGCACACATATATAGTTATTAT [CACACA_site2242] | 11.4
TTCATATTATAGTGCACACAAAAATATATATATGGT [CACACA_site2855] | 10.4
ATTTCTCTATCGTAATGTACATAAAAAAGAAAAACA [XGTACX_site6374] | 6.63
AAAATATTTTAATGTTGTACATTAATATATTATATA [XGTACX_site2513] | 6.03
ATATAATATATGTATACACACATATTATATAATATT [CACACA_site3699] | 6.46
GTGTATTTTGTGCGCACACACATGCAAAAAGAAATA [CACACA_site6660] | 9.54
ACACATACACATTAGGTGCATATATTTCAATATTAC [GTGCAC_site9423] | 9.83
AAAATATTTATATTTACACACACATAATACATATAT [CACACA_site32] | 6.84
CTCTTGTCATTTTGCACACACACATGGATAGGTTAT [CACACA_site5655] | 10.8
